Laboratory results: paper PMC4336329 (PLoS ONE, 2015)
In all, about 310,000 compounds went through this assay and about 14,000 (4.5%) showed an effect of 50% or more. Effects have a minus sign here. The entries come from a sample that favours strong results as a whole.

Target: human ether-à-go-go-related gene (hERG) potassium channel (human, UniProt Q12809)
Experiment: primary screen, population patch clamp on CHO cells stably expressing hERG; higher = less effect of the substance
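Further: peak tail current of the secondary pulse compared with the same well before compound.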

Chain of human ether-à-go-go-related gene (hERG) potassium channel (Q12809 whole entry, looked up): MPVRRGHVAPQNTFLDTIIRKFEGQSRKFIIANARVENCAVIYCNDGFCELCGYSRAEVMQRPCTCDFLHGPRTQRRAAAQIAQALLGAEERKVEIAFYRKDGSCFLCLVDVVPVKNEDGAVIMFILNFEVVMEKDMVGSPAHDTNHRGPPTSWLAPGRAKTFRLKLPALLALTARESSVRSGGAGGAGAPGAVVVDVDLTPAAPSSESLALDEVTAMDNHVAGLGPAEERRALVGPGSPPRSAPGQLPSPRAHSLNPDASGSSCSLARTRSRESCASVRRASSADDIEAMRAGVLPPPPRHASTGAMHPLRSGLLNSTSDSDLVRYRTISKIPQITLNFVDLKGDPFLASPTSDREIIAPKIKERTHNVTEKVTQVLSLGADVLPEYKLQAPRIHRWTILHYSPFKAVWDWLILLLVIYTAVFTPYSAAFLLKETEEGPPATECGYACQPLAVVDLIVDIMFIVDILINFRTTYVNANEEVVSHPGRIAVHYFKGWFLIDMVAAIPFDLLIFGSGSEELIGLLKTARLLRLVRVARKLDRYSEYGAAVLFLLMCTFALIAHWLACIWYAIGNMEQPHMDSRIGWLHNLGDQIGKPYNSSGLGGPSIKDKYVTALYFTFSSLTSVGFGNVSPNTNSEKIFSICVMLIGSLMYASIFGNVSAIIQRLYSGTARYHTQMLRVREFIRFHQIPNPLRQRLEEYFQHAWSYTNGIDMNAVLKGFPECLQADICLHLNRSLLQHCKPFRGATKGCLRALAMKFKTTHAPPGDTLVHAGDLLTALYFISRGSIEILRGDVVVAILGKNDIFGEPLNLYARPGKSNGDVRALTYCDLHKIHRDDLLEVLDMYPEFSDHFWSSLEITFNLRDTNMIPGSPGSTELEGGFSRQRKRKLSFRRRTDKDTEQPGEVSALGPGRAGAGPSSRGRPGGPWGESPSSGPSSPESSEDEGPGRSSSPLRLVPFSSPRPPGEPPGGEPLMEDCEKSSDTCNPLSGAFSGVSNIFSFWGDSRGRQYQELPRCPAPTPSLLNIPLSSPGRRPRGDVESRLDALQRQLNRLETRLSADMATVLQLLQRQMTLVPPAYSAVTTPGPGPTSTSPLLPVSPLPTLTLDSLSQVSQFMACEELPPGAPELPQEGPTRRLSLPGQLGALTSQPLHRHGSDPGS

| Compound | hERG current change (%, negative = inhibition) at 10uM |
| --- | --- |
| Cc1cc2c(cc1C)N(Cc1ccccc1)C1=NCCCN12.Cl | -72.3% |
| Cc1cccc(OCCn2c(=O)sc3ccccc32)c1 | -3.38% |
| O=C(Nc1ccc2c(c1)CCC2)c1cccs1 | 24.7% |
| CCOC(=O)c1c(CN2CCN(c3ccccc3)CC2)oc2cc(Br)c(O)cc12.Cl | 14.3% |
| O=C(CN1CCOCC1)Nc1ccc(Br)cc1C(=O)c1ccccc1 | -32.4% |
| Cc1ccc(NC(=O)C2CCCN2C(=O)NC2CCCCC2)cc1 (centres unmarked) | 8.72% |
| COc1cccc(C(C(=O)NC2CCCC2)N(C(=O)c2ccco2)c2ccc(NC(C)=O)cc2)c1OC (centres unmarked) | -64% |
| CCOc1ccccc1N1CC(C(=O)Nc2ccc(S(=O)(=O)N3CCCCC3)cc2)CC1=O (centres unmarked) | -3.91% |
| O=C(CSc1nc(-c2ccccc2)cs1)Nc1nccs1 | -8.07% |
| CO[C@@H]1[C@@H](O[C@@H]2O[C@H](C)[C@@H](O[C@H]3C[C@@](C)(OC(=O)CC(C)C)[C@@H](O)[C@H](C)O3)[C@H](N(C)C)[C@H]2O)[C@@H](CC=O)C[C@@H](C)[C@@H](O)C=CC=CC[C@@H](C)OC(=O)C[C@H]1OC(C)=O | -6.51% |
| CCCOC1CCCN(C(=O)c2ccc3oc(C(C)C)nc3c2)C1 (centres unmarked) | 3.64% |
| Cc1ccc2cc(C3CC(c4ccco4)=NN3S(C)(=O)=O)c(Cl)nc2c1 (centres unmarked) | -15% |
| O=C(O)C1CSC(c2ccccc2Cl)N1C(=O)c1ccc(Cl)cc1 (centres unmarked) | 14.9% |
| COc1ccc(N2CC(C(=O)N3CCN(c4ccccc4)CC3)CC2=O)cc1 (centres unmarked) | -41.6% |
| COC(=O)c1cc(-c2cccc([N+](=O)[O-])c2)c2c(=O)[nH]c(=O)n(C)c2n1 | 6.48% |
| CCNCc1cc(Cl)c(OCc2ccccc2)c(OCC)c1.Cl | -8.51% |
| COCC(=O)N1CCC(Oc2ccc(C(=O)N3CCCCCC3)cc2)CC1 | 12.1% |
| CC(C)Cc1ccc(C(=O)Nc2ccc(Cc3ccncc3)cc2)o1 | -57.6% |
| Cn1c(/C=C/c2ccc([N+](=O)[O-])o2)nc2ccccc2c1=O | -24.2% |
| CCN(CCO)c1nc(N2CCCCC2)c2cnn(C)c2n1 | 3.12% |
| CCCCCn1c(CN2CCN(Cc3ccccc3)CC2)nc2c1c(=O)[nH]c(=O)n2C | -72.3% |
| COc1ccc(-c2cn[nH]c2-c2ccc(OCc3ccc([N+](=O)[O-])cc3)cc2O)cc1 | -9.1% |

| Compound | hERG current change (%, negative = inhibition) at 10uM |
| --- | --- |
| Cc1nn(C(C)C(=O)NCCN2CCCC2)c(=O)c2c1sc1ccccc12 (centres unmarked) | 1.56% |
| COc1ccc(C(=O)NC(=S)Nc2nc(C)cc(C)n2)cc1Br | 23.1% |
| CC(C)CN1CCC(=O)N([C@H](CN=[N+]=[N-])Cc2ccccc2)CC1 | -22.9% |
| Cc1ccc(S(=O)(=O)N(C)C)cc1NC(=O)COC(=O)CNC(=O)c1cccs1 | 14.5% |
| CCN1CCN(c2cc(C)c3cc(NC(=O)c4ccc5c(c4)OCO5)ccc3n2)CC1 | -38.6% |
| COC(=O)CCCC1=CC2=CC(=O)C(C)(OC(=O)c3cccs3)C(=O)C2=CN1Cc1ccc2c(c1)OCO2 (centres unmarked) | -7.74% |
| O=C(c1ccc2c(c1)OCO2)N(c1ccc(Cl)cc1)C1C=CS(=O)(=O)C1 (centres unmarked) | -16.8% |
| Cc1ccccc1C(=O)NNC(=O)C1CC(=O)N(Cc2ccccc2)C1 (centres unmarked) | 2.19% |
| O=C(CN1CCN(S(=O)(=O)c2ccc(Br)cc2)CC1)N/N=C/c1ccc(Br)s1 | -17.6% |
| O=C(Cc1ccccc1)N1CCN(C2CCCCCC2)CC1.O=C(O)C(=O)O | -19.2% |
| Cc1ccc2nc(SCc3ccc([N+](=O)[O-])cc3)nc(C)c2c1 | 0.901% |
| COc1ccc(C(=O)N/C(=C/c2ccc(Cl)cc2)C(=O)Nc2ccc(C(=O)O)cc2)cc1 | 11.4% |
| Clc1cccc(CSc2nnc(-c3cccnc3)n2Cc2ccco2)c1 | -74.3% |
| C[C@]12C=CC(=O)C=C1CC[C@@H]1[C@@H]2[C@@H](O)C[C@@]2(C)[C@H]1CC[C@]2(O)C(=O)COC(=O)CCC(=O)NCCc1ccc(O)cc1 | 12.8% |
| CCCCCOC(=O)c1c(N)n(CCOC)c2nc3ccccc3nc12 | -70.2% |
| CCOC(=O)C1(Cc2cccc(OC)c2)CCN(Cc2cccc(OCC)c2O)CC1 | -56.8% |
| O=C(COc1ccc(Cl)cc1)NCCCNC(=O)c1cnccn1 | -10.2% |
| Cc1nnc(NC(=O)CSc2ccc(-c3ccccn3)nn2)s1 | 12.1% |
| COc1ccc(CCN(C)C2CCCN(S(=O)(=O)c3ccccc3F)C2)cc1OC (centres unmarked) | -64.3% |
| COc1ccc2cc(C3CC(c4ccco4)=NN3S(=O)(=O)c3ccccc3)c(Cl)nc2c1 (centres unmarked) | 4.38% |
| Cc1ccc(S(=O)(=O)N(CC(=O)NCc2ccncc2)Cc2ccccc2F)cc1 | -78.6% |
| Cc1ccc(C(=O)Nc2ccccc2N2CCN(C(=O)C(C)C)CC2)cc1 | -19.1% |
